GPR151 activ = activators of human GPR151, primary screen, cell-based, PathHunter beta-arrestin, luminescence | G-protein coupled receptor 151 (Homo sapiens), Q8TDV0 | PathHunter beta-arrestin GPR151 cells | activation, % at 11.2 µM | hit rate 1% among 650,000 | AID 1508602, 2020; in the data active = activation above about 4.9%;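 note: 0% = median of compound wells and 100% = cells with positive control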
Target sequence (Q8TDV0 whole entry, looked up): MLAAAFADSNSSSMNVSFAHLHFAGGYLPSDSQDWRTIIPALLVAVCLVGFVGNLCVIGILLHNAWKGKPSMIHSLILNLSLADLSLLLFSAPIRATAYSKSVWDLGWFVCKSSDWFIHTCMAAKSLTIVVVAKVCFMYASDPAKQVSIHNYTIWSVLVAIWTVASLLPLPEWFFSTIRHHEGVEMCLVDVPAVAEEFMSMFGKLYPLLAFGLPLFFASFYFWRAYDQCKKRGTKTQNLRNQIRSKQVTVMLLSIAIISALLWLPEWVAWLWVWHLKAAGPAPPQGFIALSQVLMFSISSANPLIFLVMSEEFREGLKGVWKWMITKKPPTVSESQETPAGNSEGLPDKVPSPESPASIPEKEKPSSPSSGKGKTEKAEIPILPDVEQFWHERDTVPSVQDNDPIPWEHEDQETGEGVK
TEAD-YAP inh = TEAD-YAP interaction inhibition, primary screen, TEAD-YAP interaction inhibitor project, luminescence, HEK-TIYL cells. TEAD-Gal4/YAP UAS-luciferase luminescence. inhibition, % at 9.12 µM. hit rate 1.4% among 640,000; in the data active = inhibition above about 32%;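 note: 0% = median of test compound wells and 100% = reference inhibitor wells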
FBW7 activator = FBW7 E3 ligase activators, primary screen, biochemical, AlphaScreen, human | AlphaScreen FBW7–phospho-cyclin E peptide binding, activator screen | AID 1259310, 2017 | hit rate 0.13% among 650,000 | F-box/WD repeat-containing protein 7 (Homo sapiens), Q969H0 | normalized activity (activation), % at 26.1 µM; in the data active = normalized activity above about 1.9%;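 note: purified mutant Fbw7 with reduced substrate affinity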
MITF primary = MITF inhibitors, primary screen, biochemical, AlphaScreen, human; Microphthalmia-associated transcription factor (Homo sapiens), O75030; AlphaScreen MITF homodimerization, bead proximity signal; inhibition, % at 2.6 µM; hit rate 0.91% among 650,000; in the data active = inhibition above about 50%;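 note: 0% = vehicle wells with protein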
GPR151 confirm = GPR151 activators, triplicate retest, confirmation, cell-based, PathHunter beta-arrestin, luminescence; shares compounds with GPR151 activ; GPR151 PathHunter beta-arrestin cells, 90 min; % of EA-reagent control over plate median; activation, % at 11.2 µM; 6,700 tested, under 10 active; AID 1508609, 2020;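 active = mean percent activation across replicates above the confirmation screen cutoff of 4.91%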
GPR119 ag = GPR119 activators in beta-arrestin cells, counter-screen for GPR151 activator project, cell-based, PathHunter beta-arrestin, luminescence, triplicate. shares compounds with GPR151 activ. 90 min; 0 = compound-well median, 100 = enzyme-acceptor control. activation, % at 11.2 µM. hit rate 0.3% among 6,700;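 active = mean percent activation in the counterscreen above 29.09%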;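 note: counterscreen on off-target GPR119 to flag nonselective hits from the GPR151 activator screen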
* hit, by the source's call; ! = not active in a repeat. The list is not random: actives were taken first. Their share in the collection is about 3.4%.

Results for COc1ccccc1CCNCc1c(C(=O)O)n(C)c2cc(C)ccc12 ?
GPR151 activ: 9.8*; TEAD-YAP inh: 11; FBW7 activator: 0; MITF primary: -7; GPR151 confirm: 0; GPR119 ag: -6

Results for COc1ccc(CCNc2ncnc3c2cnn3C)cc1OC ?
GPR151 activ: 0; TEAD-YAP inh: 14; FBW7 activator: 0; MITF primary: -3

What do the screens show for `Cc1nc(SCc2cccc(Oc3ccccc3)c2)n[nH]1`?
GPR151 activ: 7.9*; TEAD-YAP inh: 26; FBW7 activator: 0; MITF primary: 2; GPR151 confirm: 0; GPR119 ag: -1

What do the screens show for `COc1ccc(-c2sc(C(=O)O)c(C)c2C#N)cc1`?
GPR151 activ: 0; TEAD-YAP inh: 1; FBW7 activator: 0; MITF primary: 7

How did O=C(Nc1ccncc1)c1cc(-c2ccncc2)nc2ccccc12 do in these assays?
GPR151 activ: 5.2*; TEAD-YAP inh: -15; FBW7 activator: 0; MITF primary: -5; GPR151 confirm: 3; GPR119 ag: 15

How did Cc1nc(SCc2ccc(Cl)c(Cl)c2)n[nH]1 do in these assays?
GPR151 activ: -1; TEAD-YAP inh: 8; FBW7 activator: 0; MITF primary: 17

How did O=C(COc1ccccc1)N(NC(=O)C(c1ccccc1)(c1ccccc1)c1ccc(O)cc1)c1ccccc1 do in these assays?
GPR151 activ: 0; TEAD-YAP inh: 7; FBW7 activator: 0; MITF primary: 5

How did CCCOc1ccccc1NC(=O)COc1ccc(C#N)cc1 do in these assays?
GPR151 activ: 12*; TEAD-YAP inh: 5; FBW7 activator: 0; MITF primary: 5; GPR151 confirm: 0; GPR119 ag: 3

Results for CCOC(=O)CCN1C(=O)[C@H]2[C@H]3[C@H](O)[C@H](O)C/C(=N\NC(=O)OCc4ccccc4)[C@@H]3CC[C@H]2C1=O ?
GPR151 activ: 1; FBW7 activator: 0; MITF primary: 11

Results for CNC(=O)c1ccccc1Nc1cc(Nc2ccc3[nH]nc(C4=CCNCC4)c3c2)ncc1C(F)(F)F ?
GPR151 activ: 1; TEAD-YAP inh: -36; FBW7 activator: 0; MITF primary: 2

How did CCOc1ccc(NC(=O)COC)cc1 do in these assays?
GPR151 activ: 5.4*; TEAD-YAP inh: -13; FBW7 activator: 0; MITF primary: 2; GPR151 confirm: 1; GPR119 ag: 6

How did O=C(N=Nc1c(O)[nH]c2ccc([N+](=O)[O-])cc12)c1ccc(/C=N/O)nc1 do in these assays?
GPR151 activ: 3; TEAD-YAP inh: -5; FBW7 activator: 0; MITF primary: 2

What do the screens show for `CCOc1ccc2ccccc2c1/C=N\NC(=O)CNC(=O)c1ccco1`?
GPR151 activ: 3; TEAD-YAP inh: 2; FBW7 activator: 0; MITF primary: 4

How did Nc1nc(NCc2cccc(C(F)(F)F)c2)cc(Nc2ccncc2)n1 do in these assays?
GPR151 activ: 4.9*; TEAD-YAP inh: 9; FBW7 activator: 0; MITF primary: -12; GPR151 confirm: 0; GPR119 ag: -1

How did CN(CC(=O)Nc1cccc(F)c1)CC(=O)Nc1ccccc1-c1ccccc1 do in these assays?
GPR151 activ: 0; TEAD-YAP inh: 2; FBW7 activator: 0; MITF primary: -1

What do the screens show for `CCOC(=O)C(NC(=O)/C(=C\c1ccc(F)cc1)NC(=O)c1ccccc1)C(C)C` (stereo unspecified)?
GPR151 activ: 7.5*; TEAD-YAP inh: 13; FBW7 activator: 0; MITF primary: 17; GPR151 confirm: 0; GPR119 ag: -5

What do the screens show for `Cn1ccc2cc(-c3cc(C(=O)NC4CC4)ccn3)ccc21`?
GPR151 activ: 22*; TEAD-YAP inh: 10; FBW7 activator: 0; MITF primary: 12; GPR151 confirm: 0; GPR119 ag: 0

How did CCCCCCCCCCCCCCCCOP(=O)(O)OCC[N+](C)(C)C do in these assays?
GPR151 activ: 11*!; TEAD-YAP inh: 5; FBW7 activator: 0; MITF primary: -13; GPR151 confirm: 0; GPR119 ag: 6

Results for Cn1nnc2c(N3CCN(C(=O)COc4ccc5ccccc5c4)CC3)ncnc21 ?
GPR151 activ: 5.1*; TEAD-YAP inh: 3; FBW7 activator: 0; MITF primary: 8; GPR151 confirm: -1; GPR119 ag: -4

Results for CC(C)[C@@H](CO)Nc1ccc2ncc(-c3ccccc3)n2n1 ?
GPR151 activ: 1; TEAD-YAP inh: 28; FBW7 activator: 1; MITF primary: 4

Results for CC1=C(C(=O)Nc2cccc(C(F)(F)F)c2)C(c2cccs2)C2=C(CCCC2=O)N1 (stereo unspecified) ?
GPR151 activ: 6.5*; TEAD-YAP inh: 1; FBW7 activator: 0; MITF primary: 2; GPR151 confirm: 0; GPR119 ag: 8

Results for O=c1[nH]c(Nc2ccccc2)nnc1Cc1ccccc1Cl ?
GPR151 activ: 0; TEAD-YAP inh: 4; FBW7 activator: 0; MITF primary: -7

How did O=C(NCCN1CCOC(c2ccccc2)C1)c1ccco1 (stereo unspecified) do in these assays?
GPR151 activ: 0; TEAD-YAP inh: 15; FBW7 activator: 1; MITF primary: 16

What do the screens show for `c1ccc(-n2nnnc2CSc2nc3ccccc3o2)cc1`?
GPR151 activ: 6.6*; TEAD-YAP inh: 6; FBW7 activator: 0; MITF primary: -6; GPR151 confirm: 0; GPR119 ag: 2

How did CN(C)/C=C1/C(=O)N(c2nc3ccccc3s2)N=C1c1ccccc1 do in these assays?
GPR151 activ: 0; TEAD-YAP inh: 5; FBW7 activator: 0; MITF primary: 0

Results for O=C(COC(=O)CCS(=O)(=O)c1ccccc1Cl)NC(=O)NCc1ccco1 ?
GPR151 activ: 6.4*; TEAD-YAP inh: 2; FBW7 activator: 0; MITF primary: -2; GPR151 confirm: 2; GPR119 ag: 0

How did O=C(Nc1cc2ccccc2cc1NC(=O)c1ccc(Cl)cc1)c1ccc(Cl)cc1 do in these assays?
GPR151 activ: 5.6*; TEAD-YAP inh: -4; FBW7 activator: 0; MITF primary: 2; GPR151 confirm: 1; GPR119 ag: 19

How did CCOc1cc(C=C2C(=O)NC(=O)NC2=O)cc(Br)c1O do in these assays?
GPR151 activ: 0; TEAD-YAP inh: 1; FBW7 activator: 0; MITF primary: 7

Results for COC(=O)c1cc(C(=O)OC)n(Cc2ccc(Br)cc2)n1 ?
GPR151 activ: -1; TEAD-YAP inh: -3; FBW7 activator: 1; MITF primary: 7

Results for CCn1cc(CN2CCCC(CNC(=O)c3ccc(-c4ccccc4)cc3)C2)cn1 (stereo unspecified) ?
GPR151 activ: 6.0*; TEAD-YAP inh: 9; FBW7 activator: 0; MITF primary: 8; GPR151 confirm: 0; GPR119 ag: -4

Screening data (PubChem)
